Measured values reported in PubChem BioAssay (NCATS).
Unmarked numbers belong to inactive results. Inconclusive results are not listed. Entries that show only a call come without a potency. The source made the active and inactive calls. Unless noted, calls come from the whole dose curve; as a rule, active = well fitted curve in the direction sought with a large enough effect; inconclusive = small, poorly fitted or top-dose-only effect, or another doubt; inactive = no such curve, though single readings can be large; an effect the other way counts as inactive or inconclusive.

What was measured:
[1] = AP1 Signaling Pathway (AID 357; active = well fitted curve in either direction with a large enough effect, not every such curve was filed as active;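 note: ME-180 reporter cells stimulated with EGF at its EC50 level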); conditions: ME-180 AP-1-bla reporter, EGF-induced, beta-lactamase ratio, 5 h; at 7.69 µM (top of the series) unless noted
Outline: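 Titration-series screen for positive or negative modulators of EC50 EGF-induced signaling in ME-180 cells carrying an AP-1-driven beta-lactamase reporter. After 5 hours at 37 degrees Celsius, CCF4 460nm/530nm emission ratio gave %Activity; AC50 values derived.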

[2] = target: Cytochrome P450 1A2 (Homo sapiens) (UniProt P05177); assay: p450-cyp1a2 (AID 410; calls by dose curve; note: potency is the fitted concentration of half-maximal effect)
Chain of Cytochrome P450 1A2 (Homo sapiens) (P05177 whole entry, looked up): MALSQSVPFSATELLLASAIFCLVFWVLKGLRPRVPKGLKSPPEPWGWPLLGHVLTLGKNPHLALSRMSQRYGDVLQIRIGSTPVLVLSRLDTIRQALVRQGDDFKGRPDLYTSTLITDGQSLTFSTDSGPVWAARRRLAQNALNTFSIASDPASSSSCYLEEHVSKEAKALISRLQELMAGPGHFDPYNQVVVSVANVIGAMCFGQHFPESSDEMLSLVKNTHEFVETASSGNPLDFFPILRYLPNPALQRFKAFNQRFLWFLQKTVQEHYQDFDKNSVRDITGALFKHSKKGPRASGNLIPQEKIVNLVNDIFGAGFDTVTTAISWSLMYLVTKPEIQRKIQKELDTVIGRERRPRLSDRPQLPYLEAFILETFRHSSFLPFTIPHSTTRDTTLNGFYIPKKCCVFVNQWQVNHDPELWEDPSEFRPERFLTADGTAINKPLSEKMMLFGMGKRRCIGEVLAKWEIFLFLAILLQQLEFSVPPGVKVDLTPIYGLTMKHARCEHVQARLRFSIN
Outline: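 Human CYP1A2 (20nM) demethylated Luciferin-ME at its Km (100uM) in 100mM KPO4. After 10 min compound preincubation, NADPH regeneration ran the reaction 60 min at room temperature. Luciferin was read by luminescence, normalized to 57 uM furafylline.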

[3] = NFAT Signaling Pathway (AID 444; active = well fitted curve in either direction with a large enough effect, not every such curve was filed as active;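 note: carbachol stimulus at about its EC50 of 1 µM final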); conditions: Jurkat NFAT-bla M1, carbachol, beta-lactamase ratio, 5 h; at 7.69 µM (top of the series) unless noted
Outline: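 Jurkat cells with NFAT-driven β-lactamase reporter and co-expressed M1 receptor, stimulated with carbachol (final 1 uM, ~EC50), compound titration, 5 h at 37 °C. CCF4 loaded 1 h at RT; 460/530 nm ratio gave %activity and AC50.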

[4] = target: Glucocorticoid receptor (Homo sapiens) (UniProt P04150); assay: GR-GFP Redistribution (AID 450;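 active = compounds whose dose series gives a full or clear partial fitted curve of increased nuclear translocation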; note: potency is the fitted concentration of half-maximal effect); conditions: U2OS GR-GFP nuclear translocation, laser cytometry, 2 h
Chain of Glucocorticoid receptor (Homo sapiens) (P04150 whole entry, looked up, the tested form may be a part): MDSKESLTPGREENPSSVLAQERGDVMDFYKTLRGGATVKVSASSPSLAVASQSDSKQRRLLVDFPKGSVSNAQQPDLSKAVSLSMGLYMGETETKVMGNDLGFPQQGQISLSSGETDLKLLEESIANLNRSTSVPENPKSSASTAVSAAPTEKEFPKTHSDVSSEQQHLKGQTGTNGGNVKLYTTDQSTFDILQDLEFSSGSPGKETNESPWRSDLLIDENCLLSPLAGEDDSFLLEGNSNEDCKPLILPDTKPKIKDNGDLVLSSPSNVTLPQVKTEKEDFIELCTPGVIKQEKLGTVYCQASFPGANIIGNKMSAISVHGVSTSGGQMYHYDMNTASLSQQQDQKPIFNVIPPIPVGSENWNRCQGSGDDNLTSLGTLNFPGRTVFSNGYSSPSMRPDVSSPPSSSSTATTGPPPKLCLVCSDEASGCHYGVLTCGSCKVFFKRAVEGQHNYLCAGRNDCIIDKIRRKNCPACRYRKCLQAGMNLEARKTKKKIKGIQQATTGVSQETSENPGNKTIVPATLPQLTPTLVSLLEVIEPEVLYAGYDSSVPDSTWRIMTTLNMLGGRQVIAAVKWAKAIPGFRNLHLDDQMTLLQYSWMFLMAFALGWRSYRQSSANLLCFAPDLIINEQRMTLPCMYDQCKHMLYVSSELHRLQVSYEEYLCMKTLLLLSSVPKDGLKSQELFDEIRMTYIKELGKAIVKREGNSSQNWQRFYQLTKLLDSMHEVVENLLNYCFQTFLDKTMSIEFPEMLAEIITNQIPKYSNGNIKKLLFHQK

[5] = target: Glucocorticoid receptor (Homo sapiens) (UniProt P04150); assay: GR-EFC Redistribution (AID 451; calls by dose curve; note: potency is the fitted concentration of half-maximal effect); conditions: CHO-K1 GR-EFC translocation, beta-gal luminescence, 2 h
Outline: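 CHO-K1 cells expressing nuclear EA and GR-ED fragments of b-gal; compounds titrated up to 46 uM final, 2 h at 37 C. GR nuclear translocation read as complemented b-gal luminescence after 1 h RT detection.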

[6] = target: 3',5'-cyclic-AMP phosphodiesterase 4B (Homo sapiens) (UniProt Q07343); assay: qHTS Assay for Inhibitors of PDE-IV (AID 607; active = well fitted activation curve with a large enough effect in the main read-out, with a control signal flat, not every such curve was filed as active)
Chain of 3',5'-cyclic-AMP phosphodiesterase 4B (Homo sapiens) (Q07343 whole entry, looked up): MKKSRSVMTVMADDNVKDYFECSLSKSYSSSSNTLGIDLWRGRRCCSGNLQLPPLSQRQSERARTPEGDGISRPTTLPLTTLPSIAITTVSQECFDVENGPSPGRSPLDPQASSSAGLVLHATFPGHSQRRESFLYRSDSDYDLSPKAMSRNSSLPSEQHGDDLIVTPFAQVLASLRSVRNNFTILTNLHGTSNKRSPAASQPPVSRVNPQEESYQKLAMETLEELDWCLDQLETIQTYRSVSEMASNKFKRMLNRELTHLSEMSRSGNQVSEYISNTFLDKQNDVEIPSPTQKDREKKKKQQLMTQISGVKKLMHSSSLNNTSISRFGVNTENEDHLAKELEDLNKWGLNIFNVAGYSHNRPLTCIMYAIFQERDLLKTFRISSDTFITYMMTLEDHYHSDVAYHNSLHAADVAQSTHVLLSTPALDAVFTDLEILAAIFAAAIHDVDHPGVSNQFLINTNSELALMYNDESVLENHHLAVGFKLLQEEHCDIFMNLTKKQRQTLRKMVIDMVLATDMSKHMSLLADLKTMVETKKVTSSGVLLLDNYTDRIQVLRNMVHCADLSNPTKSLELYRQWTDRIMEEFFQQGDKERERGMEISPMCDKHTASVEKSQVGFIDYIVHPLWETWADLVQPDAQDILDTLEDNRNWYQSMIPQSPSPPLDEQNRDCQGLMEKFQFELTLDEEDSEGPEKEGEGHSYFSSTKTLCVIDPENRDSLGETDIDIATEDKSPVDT
Outline: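 Live HEK293 cells with a modified cyclic nucleotide-gated (CNG) channel report intracellular cAMP via membrane-potential dye fluorescence (ex 535/em 590 nm). Endogenous PDE-IV was targeted. Compounds were tested at up to 22.9 uM final; RO 20-1724 100 uM served as control.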

[7] = target: Guanine nucleotide-binding protein G(i) subunit alpha-1 (Homo sapiens) (UniProt P63096); assay: qHTS Assay for Inhibitors of RGS12 GoLoco Motif Activity (Green Fluorophore) (AID 879);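 note: negative values mean loss of peptide binding seen as reduced polarization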
Chain of Guanine nucleotide-binding protein G(i) subunit alpha-1 (Homo sapiens) (P63096 whole entry, looked up): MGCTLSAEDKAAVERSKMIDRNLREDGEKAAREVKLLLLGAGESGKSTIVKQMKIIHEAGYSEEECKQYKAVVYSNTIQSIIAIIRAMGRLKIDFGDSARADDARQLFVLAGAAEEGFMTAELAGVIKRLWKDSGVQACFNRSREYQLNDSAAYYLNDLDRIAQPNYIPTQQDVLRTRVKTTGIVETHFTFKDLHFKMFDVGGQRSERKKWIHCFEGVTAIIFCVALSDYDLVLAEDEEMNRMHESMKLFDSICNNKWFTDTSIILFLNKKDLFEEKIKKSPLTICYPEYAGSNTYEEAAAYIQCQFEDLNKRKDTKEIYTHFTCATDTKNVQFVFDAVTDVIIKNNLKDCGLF
Outline: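 Fluorescence polarization assay: 50 nM Gαi1 with 10 nM FITC-labeled RGS12 GoLoco peptide in 10 mM Tris pH 7.5, 150 mM NaCl, 0.1 mM GDP, 0.05% NP40, 10 min at room temperature with compound.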

[8] = target: Cytochrome P450 3A4 (Homo sapiens) (UniProt P08684); assay: qHTS Assay for Activators of Cytochrome P450 3A4 (AID 885); note: nearly all actives have a fitted effect of over 65% in size
Chain of Cytochrome P450 3A4 (Homo sapiens) (P08684 whole entry, looked up): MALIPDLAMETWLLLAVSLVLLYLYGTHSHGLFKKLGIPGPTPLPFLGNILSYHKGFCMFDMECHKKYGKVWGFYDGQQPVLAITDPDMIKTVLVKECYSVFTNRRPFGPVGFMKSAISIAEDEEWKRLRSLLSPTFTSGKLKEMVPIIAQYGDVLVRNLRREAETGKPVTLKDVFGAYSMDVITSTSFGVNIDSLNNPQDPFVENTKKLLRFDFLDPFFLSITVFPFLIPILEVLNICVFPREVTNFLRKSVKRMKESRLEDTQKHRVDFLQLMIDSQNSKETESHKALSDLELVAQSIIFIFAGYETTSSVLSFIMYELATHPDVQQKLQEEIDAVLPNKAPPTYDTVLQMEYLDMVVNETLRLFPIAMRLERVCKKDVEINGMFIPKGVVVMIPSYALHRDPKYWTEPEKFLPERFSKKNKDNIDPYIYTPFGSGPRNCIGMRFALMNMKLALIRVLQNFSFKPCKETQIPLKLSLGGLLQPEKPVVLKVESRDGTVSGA
Outline: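 Quantitative HTS format: compounds preincubated with 20nM human CYP3A4 and Luciferin-PPXE substrate at KM, reaction started by NADPH regeneration, stopped after 60 min, luciferase luminescence read 20 min later.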

[9] = qHTS Assay for Identification of Small Molecule Agonists for Thrombopoietin (TPO) Signaling Pathway (AID 917)
Outline: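 IL-3-dependent murine pro-B Ba/F3 cells, stably transfected with human TPO receptor and GpIIb-promoter luciferase, are incubated 24 hrs at 37 C with test compound and 26 pM TPO; luciferase signal is read after 10 min at room temperature.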

[10] = target: Muscarinic acetylcholine receptor M1 (Rattus norvegicus) (UniProt P08482); assay: qHTS Assay for Antagonists of Acetylcholine Muscarinic M1 Receptor: Kinetic Measurement of Intracellular Calcium Response (AID 943);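 note: Fluo-4 calcium signal as peak divided by basal fluorescence over 4 min; nearly all actives have a fitted effect of over 75% in size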
Chain of Muscarinic acetylcholine receptor M1 (Rattus norvegicus) (P08482 whole entry, looked up): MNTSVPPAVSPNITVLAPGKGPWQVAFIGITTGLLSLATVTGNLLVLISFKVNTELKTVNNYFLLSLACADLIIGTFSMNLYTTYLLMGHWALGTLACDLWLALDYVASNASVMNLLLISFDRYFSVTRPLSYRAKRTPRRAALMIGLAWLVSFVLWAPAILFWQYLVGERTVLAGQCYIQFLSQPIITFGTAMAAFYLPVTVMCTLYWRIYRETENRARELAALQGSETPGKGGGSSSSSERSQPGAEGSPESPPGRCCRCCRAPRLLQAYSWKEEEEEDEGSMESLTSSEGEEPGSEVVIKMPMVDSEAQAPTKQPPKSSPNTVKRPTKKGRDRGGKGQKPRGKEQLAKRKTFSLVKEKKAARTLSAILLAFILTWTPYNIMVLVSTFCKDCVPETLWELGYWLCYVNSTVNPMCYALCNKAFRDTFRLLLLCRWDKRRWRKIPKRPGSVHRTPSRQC
Outline: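 CHO cells stably expressing rat M1 were loaded with no-wash Fluo-4 dye for 1 h at 37C, pre-incubated 10 min with compound, then challenged with EC80 carbachol (100 nM final); kinetic calcium read 4 min, peak/basal ratio.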

[11] = target: Muscarinic acetylcholine receptor M1 (Rattus norvegicus) (UniProt P08482); assay: qHTS Assay for Antagonists of Acetylcholine Muscarinic M1 Receptor: Measurement of IP-One Response (AID 944); note: nearly all actives have a fitted effect of over 75% in size
Outline: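 CHO cells expressing rat M1 receptor, recovered overnight, were pre-incubated 10 min with compound, then stimulated 30 min with carbachol at EC80 (200 nM) in LiCl-containing buffer, pH 7.4. IP1 accumulation was read by HTRF (620/665 nm).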

[12] = target: Pyruvate kinase (Leishmania mexicana) (UniProt Q27686); assay: qHTS Validation Assay for Inhibitors of Leishmania Mexicana Pyruvate Kinase (AID 945)
Chain of Pyruvate kinase (Leishmania mexicana) (Q27686 2-499 E452W): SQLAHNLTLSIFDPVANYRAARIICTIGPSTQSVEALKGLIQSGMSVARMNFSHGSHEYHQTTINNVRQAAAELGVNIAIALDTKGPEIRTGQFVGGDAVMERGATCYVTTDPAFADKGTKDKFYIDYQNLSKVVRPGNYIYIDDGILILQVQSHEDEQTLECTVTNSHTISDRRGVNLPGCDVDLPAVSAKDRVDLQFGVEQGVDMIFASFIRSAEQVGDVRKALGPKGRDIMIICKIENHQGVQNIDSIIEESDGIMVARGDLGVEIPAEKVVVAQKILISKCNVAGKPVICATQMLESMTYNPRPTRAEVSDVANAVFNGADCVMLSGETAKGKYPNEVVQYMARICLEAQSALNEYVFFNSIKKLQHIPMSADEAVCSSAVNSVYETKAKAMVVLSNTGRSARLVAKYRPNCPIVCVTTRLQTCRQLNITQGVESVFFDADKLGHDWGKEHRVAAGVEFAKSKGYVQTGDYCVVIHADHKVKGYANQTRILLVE
Outline: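 LmPYK E451W 0.2 nM; 0.5 mM PEP, 0.1 mM ADP, 7 mM MgCl2, 50 mM KCl, imidazole pH 7.2, 0.01% Tween 20, 0.05% BSA; 1 h RT; PKLight luminescence; DMSO-normalized.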

[13] = target: Pyruvate kinase PKM (Homo sapiens) (UniProt P14618); assay: qHTS Assay for Activators of Human Muscle Pyruvate Kinase (AID 954; active = well fitted curve in the direction sought with a large enough effect, not every such curve was filed as active)
Chain of Pyruvate kinase PKM (Homo sapiens) (P14618 whole entry, looked up): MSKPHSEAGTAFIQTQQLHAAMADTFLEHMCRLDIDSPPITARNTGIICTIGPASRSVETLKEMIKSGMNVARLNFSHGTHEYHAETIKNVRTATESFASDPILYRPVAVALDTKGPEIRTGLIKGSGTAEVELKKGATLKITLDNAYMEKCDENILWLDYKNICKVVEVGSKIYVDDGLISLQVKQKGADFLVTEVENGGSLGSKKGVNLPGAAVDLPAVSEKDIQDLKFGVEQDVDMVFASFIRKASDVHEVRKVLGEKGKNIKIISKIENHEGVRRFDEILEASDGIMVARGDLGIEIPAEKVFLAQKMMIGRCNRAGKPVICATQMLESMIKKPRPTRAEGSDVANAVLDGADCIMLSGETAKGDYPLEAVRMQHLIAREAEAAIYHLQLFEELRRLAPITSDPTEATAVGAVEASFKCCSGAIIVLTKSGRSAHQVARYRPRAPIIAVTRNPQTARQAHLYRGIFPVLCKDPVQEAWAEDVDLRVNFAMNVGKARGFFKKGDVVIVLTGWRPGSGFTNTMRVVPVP
Outline: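 Enzyme was run at intermediate activity so both inhibitors and activators could be detected. ATP formed from ADP and PEP by 0.1 nM human PKM2 during a 1 h room-temperature incubation was quantified by coupled luciferase luminescence.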

[14] = target: Alpha-galactosidase A (Homo sapiens) (UniProt P06280); assay: Counterscreen for Glucocerebrosidase Inhibitors: qHTS Assay for Human alpha-Galactosidase at pH 4.5 (AID 992)
Chain of Alpha-galactosidase A (Homo sapiens) (P06280 whole entry, looked up): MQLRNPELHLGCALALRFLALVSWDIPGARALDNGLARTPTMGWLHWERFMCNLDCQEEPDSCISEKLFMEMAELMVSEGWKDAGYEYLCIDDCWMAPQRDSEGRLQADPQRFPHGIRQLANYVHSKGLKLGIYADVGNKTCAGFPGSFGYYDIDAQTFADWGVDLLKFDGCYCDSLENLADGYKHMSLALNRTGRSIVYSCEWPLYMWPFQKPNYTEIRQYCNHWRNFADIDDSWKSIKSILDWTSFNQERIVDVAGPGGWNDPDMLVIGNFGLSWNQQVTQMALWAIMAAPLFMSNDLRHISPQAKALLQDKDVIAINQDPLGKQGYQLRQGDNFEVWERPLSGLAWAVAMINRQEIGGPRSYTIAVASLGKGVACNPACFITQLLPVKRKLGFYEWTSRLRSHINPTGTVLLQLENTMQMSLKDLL
Outline: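 Read-out is 4-methylumbelliferone fluorescence (365 nm excitation, 440 nm emission) after a pH 10 NaOH/glycine stop. Reactions held 2 nM enzyme and 80 uM substrate at pH 4.5 for 20 min at room temperature.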

[15] = target: alpha-glucosidase (Oryza sativa, rice) (UniProt Q653V4); assay: Counterscreen for Glucocerebrosidase Inhibitors: qHTS Assay for Rice alpha-Glucosidase at pH 5.0 (AID 997)
Outline: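 Rice alpha-glucosidase (4 nM final) with 400 uM 4-methylumbelliferyl-alpha-D-glucopyranoside in citrate buffer pH 5.0, 20 min at room temperature, stopped at pH 10; fluorescence 365/440 nm, compounds 0.7 nM–77 uM, AC50 from Hill fits.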

[16] = Stat Signaling Pathway (AID 446; active = well fitted curve in either direction with a large enough effect, not every such curve was filed as active;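 note: ME-180 cervical cancer cells given 40 pM IL-6 alongside compound; SIE-controlled beta-lactamase reporter measured as 460/530 nm FRET emission ratio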); conditions: ME-180 (cervical carcinoma) SIE beta-lactamase reporter, IL-6 stimulated, 5 h; at 7.69 µM (top of the series) unless noted
Outline: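 IL-6/STAT signaling read in ME-180 cells via an SIE beta-lactamase reporter. Stimulus was 40 pM IL-6 (its AC50) for 5 hrs, so both activation and inhibition register.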

[17] = target: Mitogen-activated protein kinase 10 (Mus musculus) (UniProt Q61831); assay: JNK3 AlphaScreen Assay (AID 530; active = well fitted curve in either direction with a large enough effect, not every such curve was filed as active;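 note: kinase came from lysate of stimulated human HepG2 cells; signal reports phosphorylation of biotinylated GST-cJun 1-79 at Ser73 with 10 µM ATP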)
Outline: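 qHTS format: compounds tested as titrations against IL-1beta/TNF-alpha-activated HepG2 lysate JNK3 with biotin-GST-cJun substrate and 10 uM ATP at room temperature. Loss of anti-phospho-cJun AlphaScreen signal indicates inhibition.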

[18] = target: Cytochrome P450 2C9 (Homo sapiens) (UniProt P11712); assay: qHTS Assay for Inhibitors and Substrates of Cytochrome P450 2C9 (AID 883); note: nearly all actives have a fitted effect of over 60% in size
Outline: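 Signal: luciferase luminescence reporting luciferin produced by CYP2C9. Conditions: 10nM enzyme, Luciferin-H 100uM at KM, 25mM KPO4, 37C, 60 min NADPH-driven reaction. Reference: 57uM sulphaphenazole as 100% inhibition.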

[19] = target: Cytochrome P450 2C19 (Homo sapiens) (UniProt P33261); assay: qHTS Assay for Inhibitors and Substrates of Cytochrome P450 2C19 (AID 899); note: nearly all actives have a fitted effect of over 60% in size
Outline: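 Signal comes from luciferase acting on luciferin released by CYP2C19-mediated hydroxylation of Luciferin-H EGE, 10uM (KM). Assay mix: 5nM enzyme, 50mM KPO4; 60 min at 37C with NADPH regeneration. Data normalized against 57uM ketoconazole.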

SMILES | activity change, negative = inhibition [1] | Potency [2] | activity change, negative = inhibition [3] | Potency [4] | Potency [5] | Potency [6] | outcome [7] | Potency [8] | outcome [9] | Potency [10] | Potency [11] | outcome [12] | outcome [13] | outcome [14] | Potency [15] | activity, negative = inhibition [16] | Potency [17] | activity change, negative = inhibition [2] | Potency [18] | Potency [19]
O=c1ccn([C@@H]2O[C@@H](COP(=O)(O)OP(=O)(O)O)[C@H](O)[C@@H]2O)c(=O)[nH]1 | 4.38% [at 38 µM] | inactive | -1.51% [at 38 µM] | > 46 µM | > 46 µM | inactive | inactive | inactive | inactive | inactive | inactive | inactive | inactive | inactive | inactive |  |  |  |  | 
Oc1ccc([C@@H]2CNCCc3c2cc(O)c(O)c3Cl)cc1 | -5.37% [at 38 µM] | inactive |  | > 46 µM | > 46 µM | inactive | inactive | inactive |  |  |  | inactive | inactive | inactive | inactive | 18.7% [at 38 µM] | inactive |  |  | 
CC(C)(C)CNCCO | -7.33% |  | 4.1% | > 46 µM | > 9.22 µM | inactive |  |  |  |  |  |  |  |  |  |  | inactive | 6.2% [at 2.29 µM] |  | 
Cc1ccc(C(=O)O[C@@H](C(=O)O)[C@@H](OC(=O)c2ccc(C)cc2)C(=O)O)cc1 (tested in a mixture with another compound) | -1.5% [at 38 µM] | inactive | 0.143% [at 38 µM] |  |  | inactive | inactive |  | inactive |  | inactive | inactive |  | inactive | inactive | 0.98% [at 38 µM] |  |  |  | 
CC(=O)[C@@H]1CC[C@@H]2[C@@H]3CC=C4C[C@H](OS(=O)(=O)O)CC[C@@]4(C)[C@H]3CC[C@]21C | 12.4% [at 38 µM] | inactive | 1.64% [at 38 µM] | > 46 µM | > 46 µM | inactive | inactive |  | inactive | inactive |  | inactive | inactive | inactive | inactive |  | inactive |  |  | 
Nc1ccn([C@H]2CC[C@H](CO)O2)c(=O)n1 | 15.8% [at 38 µM] | inactive | 5.71% [at 38 µM] |  |  | inactive |  |  |  |  |  |  |  |  |  | -0.228% [at 38 µM] | inactive |  | inactive | inactive
CCNc1ncc2nc(-c3ccccc3)c(=O)n(C3CC3)c2n1 | -3.39% | 2.51 µM (active) | 23.2% | > 9.22 µM | > 46 µM |  |  |  |  |  |  |  |  |  |  |  | inactive |  |  | 
CCN(CC)[C@@H](C)C(=O)N1c2ccccc2Sc2ccccc21 | 14.4% [at 38 µM] | inactive | -74.6% [at 38 µM] (active) | > 46 µM | > 46 µM | inactive |  |  |  |  |  |  |  |  |  |  | inactive |  |  | 
